Screens (PubChem)
Only some compounds are listed: those with a hit (about 19% of all), similar ones and a draw of the others.
HepG2 viability = kills HepG2 cells in TGF-b inhibitor counter-screen. Potency, µM (highest dose often 46.1 µM), usual class: cytotoxic. hit rate 0.76% among 410,000. HepG2 CAGA-GFP viability, ATP luminescence, 18 h
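CellTiter-Glo luminescence gave cytotoxicity after 18 hours at 37 degrees C. The cells were HepG2 CAGA-GFP in 1% FBS DMEM, stimulated with 500 pg/mL TGF-beta after compound addition. %Activity was normalised to no-cell wells (complete cell-killing) and DMSO (no toxicity), and curves were fitted and classified.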
ASM inhibitor = blocks human secretory acid sphingomyelinase. placental ASM, HMU-PC fluorogenic substrate, 60 min. Potency, µM (series often up to 57.5 µM), most hits filed as inhibitors. hit rate 0.006% among 340,000. AID 504937
Target sequence (P17405 47-631 limits assumed): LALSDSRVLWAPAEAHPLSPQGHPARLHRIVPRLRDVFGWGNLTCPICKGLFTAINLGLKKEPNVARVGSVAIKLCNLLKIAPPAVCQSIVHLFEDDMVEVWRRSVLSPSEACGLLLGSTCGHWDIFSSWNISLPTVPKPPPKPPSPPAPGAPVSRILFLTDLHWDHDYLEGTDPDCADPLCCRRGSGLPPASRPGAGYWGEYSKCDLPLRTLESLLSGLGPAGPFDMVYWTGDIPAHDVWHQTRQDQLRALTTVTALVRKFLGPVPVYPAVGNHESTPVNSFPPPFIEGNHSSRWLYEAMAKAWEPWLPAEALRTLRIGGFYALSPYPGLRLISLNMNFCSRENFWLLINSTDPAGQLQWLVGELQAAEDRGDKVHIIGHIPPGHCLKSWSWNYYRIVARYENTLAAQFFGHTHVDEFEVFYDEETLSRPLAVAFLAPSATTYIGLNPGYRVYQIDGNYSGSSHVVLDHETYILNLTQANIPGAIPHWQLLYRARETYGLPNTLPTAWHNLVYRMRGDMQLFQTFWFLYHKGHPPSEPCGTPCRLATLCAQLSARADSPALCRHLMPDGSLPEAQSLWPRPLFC
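Steps: dispense placental human ASM, pin compound, wait 10 min at room temperature, add HMU-PC0 substrate at 9 uM final, incubate 60 min at 37 °C, add stop solution raising pH to 10, read fluorescence.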
TGFb SMAD3 inh = blocks TGF-b signaling. HepG2 CAGA-GFP TGF-b/SMAD3 reporter, GFP fluorescence, 18 h; TGF-beta stimulated, 500 pg/mL final. Potency, µM (series often up to 46.1 µM), usual class: inhibitors. hit rate 1.2% among 410,000. AID 588855; further: nearly all actives have a fitted effect of over 65% in size
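HEPG2 CAGA-GFP cells (1000/well, DMEM with 1% FBS) were pre-incubated 2 h at 37 degrees C, given compound by pin tool, then stimulated with TGF-beta at 500 pg/mL final for 18 h before per-cell GFP fluorescence imaging.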
TDP1 cell CPT = growth inhibition of DT40 Tdp1-/-;hTDP1 cells with camptothecin (screen for TDP1 inhibitors). chicken DT40 Tdp1-/-;hTDP1 cells + 20 nM CPT, ATP luminescence, 48 h. Potency, µM (highest dose often 46.2 µM), most hits filed as inhibitors. hit rate 12% among 420,000. AID 686979; further: nearly all actives have a fitted effect of over 55% in size
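Chicken DT40 Tdp1-/- cells complemented with human TDP1, 400 cells/well, exposed to compounds plus 20 nM camptothecin for at least 48 h at 37 C; viability read as ATP content by CellTiter-Glo luminescence.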
IL-1B inflam inh = inflammasome signaling inhibition, IL-1 beta readout; activity change, % at 57.5 µM; hit rate 4.7% among 360,000; THP-1 LPS/ATP IL-1B secretion, AlphaLISA, 16 h; hits give low values; AID 743279; in the data active means activity change below about -50%; inconclusive means mostly about -30% to -49%
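THP-1 cells pretreated 1 hr with compounds (up to 57.5 uM final), then stimulated with LPS (250 ng/mL final) plus ATP (1.25 mM final); secreted IL-1B measured by AlphaLISA after 16 hr, decreased signal indicating inhibition.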
DT40 TDP1 no CPT = qHTS for Inhibitors of human tyrosyl-DNA phosphodiesterase 1 (TDP1): qHTS in cells in absence of CPT; DT40 Tdp1-/- hTDP1 cells, no CPT, ATP luminescence, 48 h; Potency, µM (top dose mostly 46.2 µM), usual class: inhibitors; hit rate 15% among 420,000; AID 686978, 2013; further: nearly all actives have a fitted effect of over 55% in size
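Camptothecin absent (DMSO only). Human TDP1-complemented DT40 knockout cells, 400 cells/well, 37 °C for minimum 48 hr; ATP measured via CellTiter-Glo, 30 min dark incubation, luminescence.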
Hits are given with their value; – = inactive; ? = inconclusive; · = not tested or not shown; [ ] = remark or other dose. Unless noted, the call rests on the fitted dose curve; in most records, active means well fitted curve in the direction sought with a large enough effect; inconclusive means small, poorly fitted or top-dose-only effect, or another doubt; inactive means no such curve, though single readings can be large; an effect the other way counts as inactive or inconclusive.

SMILES	HepG2 viability	ASM inhibitor	TGFb SMAD3 inh	TDP1 cell CPT	IL-1B inflam inh	DT40 TDP1 no CPT
CC(C)c1ccc(NC(=O)c2cnc3sc(N4CCCC4)nn3c2=O)cc1	–	·	–	2.9µM	·	2.1µM
COc1ccc(C(=O)c2ccc(N(C)C)cc2)c(OC)c1	–	–	–	3.2µM	–	2.8µM
COCc1ccc(C(=O)N2CCCCC2C(=O)Nc2ccc(-n3nc(C)cc3C)cc2)o1 (stereo not given)	–	–	–	?	–	?
CN(C)c1ccc(NC(=O)C(=O)C2C(=O)Nc3ccccc32)cc1 (stereo not given)	–	–	–	–	–	–
Cc1cc(C)n(-c2nc(NC(C)C)nc(NC(C)(C)C)n2)n1	–	·	–	1.26µM	·	0.794µM
COc1ccc(-n2cc(-c3ccccc3)c3c(NCCOCCO)ncnc32)cc1	–	–	–	?	–	?
CCN1CCN(Cc2ccc(NC(=O)c3cc(NC(=O)c4nccnc4N)cc(OC)c3)cc2C(F)(F)F)CC1	–	–	?	?	?	?
Cc1cccc(CSC2=NCCN2S(=O)(=O)c2ccc(F)cc2)c1	–	–	–	16.4µM	–	?
CCOc1ccccc1C(=O)NCCN1CCC(n2c(=O)[nH]c3ccccc32)CC1	·	·	·	23µM	–	29µM
Cc1cc(C(=O)NCC2CCC3(CCN(Cc4ccc5ccccc5c4)CC3)O2)n(C)n1 (stereo not given)	·	·	·	20.6µM	·	16.4µM
CCc1ccccc1NC(=O)c1ccc2c(O)c(S(=O)(=O)c3ccccc3)c(=O)[nH]c2c1	–	·	–	–	·	–
CN1CCN(c2ccc(-c3cc(NC=O)c4ncc(-c5ccc(F)cc5)n4c3)cc2)CC1	–	·	?	15µM	–	?
Cc1ccc(CSC2=Nc3ccccc3C3=NC(CC(=O)NC4CCCCC4)C(=O)N23)cc1 (stereo not given)	–	·	·	1.2µM	·	1.2µM
CCOc1ccc2c(c1)[N+](C)(C)C(C)(C)C=C2C	–	–	–	5.8µM	-54.6	14.6µM
COc1ccc(CCNC(=O)c2cc3c(=O)[nH]c4ccc(C)cc4c3s2)cc1OC	–	·	–	13µM	·	11.6µM
COc1cc(C(=O)NCc2nc(-c3ccc(Cl)cc3)no2)cc(OC)c1OC	–	·	–	–	·	–
CCc1ccccc1NC(=O)C1CCN(S(=O)(=O)c2ccc(N3CCCC3=O)cc2)CC1	–	·	–	–	–	–
Cc1noc(C)c1C(=O)N1CCC1(C)C(=O)NS(=O)(=O)c1ccc(Cl)cc1 (stereo not given)	–	·	–	–	–	–
Cc1c(CCO)c(=O)n2c([nH]c3ccccc32)c1C#N	–	–	–	–	–	–
O=C1CC(c2cc(F)ccc2F)c2cc3c(cc2N1)CCC3 (stereo not given)	–	–	?	2.6µM	–	3.7µM
COc1cccc(-n2c(SCc3cccc(C)c3)nc3c([nH]c4ccccc43)c2=O)c1	–	·	?	?	·	?
O=C(CSc1ncnc2ccccc12)N1CCCC1	–	–	–	–	–	–
CCOc1ccc(NC(=O)CN(Cc2ccccc2)S(=O)(=O)c2ccc3nc(C)sc3c2)cc1	–	·	–	?	·	25.9µM
O=C(NC(=S)N1CCN(c2nc(-c3ccccc3)cs2)CC1)c1cccnc1	–	–	?	?	–	?
O=C(c1cccc(Cn2cccn2)c1)N1CCC(n2c(C3CCCO3)nc3cc(C(F)(F)F)ccc32)CC1 (stereo not given)	·	·	·	–[9.04 µM]	·	–
SMILES	HepG2 viability	ASM inhibitor	TGFb SMAD3 inh	TDP1 cell CPT	IL-1B inflam inh	DT40 TDP1 no CPT
Cc1ccc(C(=O)c2no[n+]([O-])c2C(=O)c2ccc(C)cc2)cc1	–	–	?	2.9µM	-91	5.8µM
O=C(NC1CC1)c1ccc(NC(=O)C2CCCCC2)cc1	–	–	–	–	–	–
O=C(CSc1nnc2sc3ccccc3n12)NCc1ccco1	–	–	–	?	–	12.6µM
Cc1c(NC(=O)c2cc([N+](=O)[O-])ccc2N2CCOCC2)cccc1-c1nc2ccccc2o1	–	·	?	?	·	26µM
CC(=O)Nc1cc(-c2ccc(C(=O)N3CCOCC3)cc2)cn2c(-c3ccc(F)cc3)cnc12	–	·	–	?	–	8.2µM
COc1ccc(S(=O)(=O)N2CCOCC2)cc1NC(=O)COC(=O)CCS(=O)(=O)c1ccc(C)cc1	–	–	–	?	–	?
COc1ccccc1/C=N/NC(=O)CC(=O)NCc1ccccc1	–	–	–	–	-51.1	–
CCOC(=O)C1(C)CCCCN1C(=O)c1ccco1 (stereo not given)	–	·	–	–	–	–
Oc1ccccc1C=NCc1ccccc1	·	·	·	–	·	?
CC(OC(=O)c1ccccc1NS(=O)(=O)c1cccc(N)c1)C(=O)N(C)Cc1ccccc1 (stereo not given)	–	–	–	?	–	23µM
COC(=O)c1ccc(C2c3c(-c4ccccc4O)n[nH]c3C(=O)N2Cc2cccnc2)cc1 (stereo not given)	–	·	–	?	·	?
